Bioassay records (PubChem)
TDP1 block – inhibitors of human tyrosyl-DNA phosphodiesterase TDP1. Q9NUW8. recombinant TDP1, AlphaScreen DNA substrate cleavage. Potency, µM (series often up to 130 µM), actives largely listed as inhibitors. 0.28% of 350,000 active; further: nearly all actives have a fitted effect of over 40% in size
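Steps: enzyme plus compound, 15 min RT; add biotin/phosphotyrosine-FITC oligonucleotide (15 nM final), react 5 min; add donor/acceptor beads (10 ug/ml final), 10 min; read AlphaScreen. Tdp1 at 1 nM final.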
RECQ1 helicase – inhibitors of human RECQ1 DNA helicase | P46063 | RECQ1 DNA unwinding, red fluorescence kinetic read | Potency, µM (series often up to 57.3 µM), actives largely listed as inhibitors | 0.54% of 240,000 active; further: nearly all actives have a fitted effect of over 30% in size
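RECQ1T1 50 nM; forked duplex (20 bp + 30-nt ss tails) 200 nM, ATP 2 mM final; pH 8.0, 2 mM MgCl2, 2.5 ug/ml poly(dI-dC); 15 min compound preincubation; discontinuous kinetic read over 2 h at RT.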
APEX1 inh – APE1 (human) endonuclease inhibition; 0.35% of 350,000 active; recombinant APE1, TAMRA/BHQ-2 abasic DNA cleavage fluorescence; P27695; Potency, µM (titrated, usually from 65.8 µM), hits mostly inhibitors; further: nearly all actives have a fitted effect of over 55% in size
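Readout is kinetic fluorescence (ex 525, em 598 nm) from cleavage of 50 nM TAMRA/BHQ-2 THF abasic duplex by 0.75 nM APE1, compound added 15 min beforehand at RT.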
BLM inh – blocks DNA unwinding by human BLM helicase | 0.2% of 350,000 active | recombinant BLM DNA unwinding, fluorescence dequenching | Potency, µM (doses to about 56.1 µM), most hits filed as inhibitors | P54132; further: nearly all actives have a fitted effect of over 35% in size
Target sequence (P54132 whole entry, looked up): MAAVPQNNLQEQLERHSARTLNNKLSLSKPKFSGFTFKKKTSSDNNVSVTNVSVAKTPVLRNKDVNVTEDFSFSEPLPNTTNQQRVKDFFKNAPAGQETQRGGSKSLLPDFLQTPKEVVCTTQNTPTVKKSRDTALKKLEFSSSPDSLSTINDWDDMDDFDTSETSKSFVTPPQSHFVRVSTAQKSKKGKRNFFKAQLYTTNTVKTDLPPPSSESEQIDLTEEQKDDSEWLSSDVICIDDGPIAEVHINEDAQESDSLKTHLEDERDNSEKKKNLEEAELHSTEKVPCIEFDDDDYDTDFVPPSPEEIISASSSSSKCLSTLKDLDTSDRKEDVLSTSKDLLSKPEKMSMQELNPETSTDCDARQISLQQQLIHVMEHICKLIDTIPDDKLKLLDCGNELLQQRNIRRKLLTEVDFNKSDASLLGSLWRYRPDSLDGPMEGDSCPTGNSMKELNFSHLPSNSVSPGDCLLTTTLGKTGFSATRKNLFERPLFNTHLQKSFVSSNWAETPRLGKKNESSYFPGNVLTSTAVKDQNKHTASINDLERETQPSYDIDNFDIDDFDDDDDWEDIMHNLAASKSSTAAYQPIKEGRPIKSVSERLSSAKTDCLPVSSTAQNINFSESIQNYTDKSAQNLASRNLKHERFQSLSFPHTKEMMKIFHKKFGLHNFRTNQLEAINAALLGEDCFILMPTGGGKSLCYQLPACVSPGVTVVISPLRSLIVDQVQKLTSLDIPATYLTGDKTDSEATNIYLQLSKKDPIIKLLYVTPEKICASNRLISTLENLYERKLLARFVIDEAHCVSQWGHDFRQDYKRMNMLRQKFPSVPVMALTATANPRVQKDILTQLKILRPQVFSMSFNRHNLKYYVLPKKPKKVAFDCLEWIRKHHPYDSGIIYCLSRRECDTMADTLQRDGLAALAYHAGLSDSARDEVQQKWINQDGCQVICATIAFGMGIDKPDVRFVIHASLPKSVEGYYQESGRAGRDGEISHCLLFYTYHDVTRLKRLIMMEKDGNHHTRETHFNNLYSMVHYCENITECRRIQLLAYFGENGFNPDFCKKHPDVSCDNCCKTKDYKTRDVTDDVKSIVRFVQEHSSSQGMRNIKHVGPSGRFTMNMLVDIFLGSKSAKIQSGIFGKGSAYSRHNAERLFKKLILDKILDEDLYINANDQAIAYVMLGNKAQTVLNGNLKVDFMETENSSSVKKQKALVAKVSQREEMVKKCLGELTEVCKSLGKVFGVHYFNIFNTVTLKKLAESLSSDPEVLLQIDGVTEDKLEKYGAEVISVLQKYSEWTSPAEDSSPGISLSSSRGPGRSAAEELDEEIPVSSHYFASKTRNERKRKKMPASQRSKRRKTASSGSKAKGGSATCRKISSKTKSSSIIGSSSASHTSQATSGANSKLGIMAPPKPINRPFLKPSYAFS
FEN1 inh-1 – human FEN1 inhibition | 0.35% of 390,000 active | Recombinant FEN1 flap cleavage, fluorescence, 15 min | Potency, µM (doses to about 114 µM), usual class: inhibitors | P39748; further: nearly all actives have a fitted effect of over 65% in size
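In this screen, 50 nM flap DNA substrate was added to 10 nM FEN1 pretreated with compound for 15 min at room temperature; cleavage was followed with reads at 0 and 15 min, and Hill fitting gave concentration–response parameters.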
FEN1 inh-2 – FEN1 inhibition, cherry-pick retest. shares compounds with FEN1 inh-1. FEN1 flap cleavage, TAMRA/BHQ2 fluorogenic DNA substrate. Potency, µM, most hits filed as inhibitors. 79% of 880 active. AID 720498; further: nearly all actives have a fitted effect of over 60% in size
Large screens that a line does not name were inactive (follow-up assays come after a bar, where shown). Sampled rows, rich in hits. Any-hit rate of the full collection: about 0.92%. The call rests on the fitted dose curve; in most records, active means well fitted curve in the direction sought with a large enough effect; inconclusive means small, poorly fitted or top-dose-only effect, or another doubt; inactive means no such curve, though single readings can be large; an effect the other way counts as inactive or inconclusive.

Oc1ccc(N=Nc2ccccc2-c2nn[nH]n2)c(O)c1	FEN1 inh-1 inconclusive (no result: TDP1 block, RECQ1 helicase) | FEN1 inh-2 37.9
COc1cccc(C2c3c(ncn(CCCN4CCOCC4)c3=N)Oc3ccc4ccccc4c32)c1 (configuration not stated)	none (no result: TDP1 block, RECQ1 helicase, APEX1 inh, BLM inh, FEN1 inh-1) | FEN1 inh-2 37.9
CCN(CC)CCCNC(=O)c1cc2c(-c3cccc(OC)c3)nn(C)c2s1	FEN1 inh-1 inconclusive (no result: TDP1 block, RECQ1 helicase) | FEN1 inh-2 inconclusive
CCN(CC)CCCNC(=O)c1cc2c(Cl)nc3ccccc3c2s1	FEN1 inh-1 44.7µM | FEN1 inh-2 67.5
O=S(=O)(c1ccc2ccccc2c1)N1CCCCCC1	none
COc1ccc(OCc2nn3c(-c4ccco4)nnc3s2)cc1	none
CNC(=O)c1ccc2nc(-c3cccc(C)c3)c(-c3cccc(C)c3)nc2c1	none (no result: RECQ1 helicase, APEX1 inh, BLM inh)
CC1=NN(c2ccccc2)C(=O)C1C=Nc1ccccc1O (configuration not stated)	none
COc1ccccc1NC(=O)CSc1nnc(-c2ccc(NC(C)=O)cc2)n1C	none
COc1ccccc1NS(=O)(=O)c1ccc(NC(=O)Cc2cccs2)cc1	none
CCOCCCNC(=O)c1cc2c(-c3ccc(OC)c(OC)c3)nn(C)c2s1	FEN1 inh-1 inconclusive (no result: RECQ1 helicase, APEX1 inh)
CCCCN(CC)CCCNC(=O)c1cc2c(-c3ccc(OC)c(OC)c3)nn(C)c2s1	FEN1 inh-1 35.5µM (no result: RECQ1 helicase) | FEN1 inh-2 33.8
NC(=O)N=Nc1c2[nH]c3ccccc3nc-2c2ccccc12	APEX1 inh inconclusive, FEN1 inh-1 10µM (no result: TDP1 block) | FEN1 inh-2 3.38
O=c1cc(-c2ccc(O)c(-c3c(O)cc(O)c4c(=O)cc(-c5ccc(O)cc5)oc34)c2)oc2cc(O)cc(O)c12	FEN1 inh-1 44.7µM | FEN1 inh-2 47.8
O=C(NCc1ccccc1F)c1cccc(NC(=O)N2CCSc3ncccc32)c1	none (no result: RECQ1 helicase, APEX1 inh)
O=C(Cc1ccccc1)NCC(=O)OCC(=O)c1cccc2ccccc12	none (no result: RECQ1 helicase, APEX1 inh, BLM inh)
CCOc1cc(/C=C2\C(=O)N(CCC#N)N=C2C)ccc1OCC(N)=O	none | FEN1 inh-2 inconclusive
